High-throughput results deposited in PubChem by National Center for Advancing Translational Sciences (NCATS).
JMJD2A Tudor inh – JMJD2A Tudor domain (human) inhibition | O75164 | AlphaScreen JMJD2A-Tudor / H3K4me3 peptide binding | Potency, µM (top dose mostly 114 µM), for the others: at the top dose activity change, negative = inhibition, hits mostly inhibitors | actives 4.4% (n = 390,000); further: on the % scale 0 is the no-effect control and ±100 the full control effect; nearly all actives have a fitted effect of over 50% in size
L3MBTL1 inh – L3MBTL1 (human) inhibition | AlphaScreen L3MBTL1–H3K9me1 peptide binding | Q9Y468 | actives 0.66% (n = 230,000) | Potency, µM (doses to about 57.1 µM), inactives show at the top dose activity, negative = inhibition, hits mostly inhibitors | AID 485360; further: on the % scale 0 is the no-effect control and ±100 the full control effect; nearly all actives have a fitted effect of over 60% in size
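L3MBTL1 (50 nM) pre-complexed 30 min with biotinylated H3(1-15)K9me1 peptide (75 nM), then compounds added for 30 min at room temperature; AlphaScreen streptavidin donor/nickel chelate acceptor beads (10 ug/mL final) read after 30 min dark incubation.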
HP1b chromo inh – blocks HP1-beta chromodomain binding to methylated histone tails. AlphaScreen HP1-beta / biotin-H3K9me3 peptide binding. actives 0.56% (n = 390,000). P83916. Potency, µM (highest dose often 114 µM), without a hit: top-dose activity change, negative = inhibition, most hits filed as inhibitors; further: nearly all actives have a fitted effect of over 70% in size
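AlphaScreen: HP1-beta (50 nM) preformed 30 min with biotin-H3(1-18)K9me3 peptide (50 nM) in PBS pH 7.4, 0.01% Tween-20. Compound added for 30 min at RT, then streptavidin donor/nickel chelate acceptor beads (10 ug/mL) for 30 min.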
BAZ2B inh – inhibitors of human BAZ2B bromodomain; Q9UIF8; AlphaScreen BAZ2B-H3K14Ac peptide displacement; Potency, µM (titrated, usually from 114 µM), inactives show top-dose activity change, negative = inhibition, actives largely listed as inhibitors; actives 4.4% (n = 360,000); AID 504333; further: on the % scale 0 is the no-effect control and ±100 the full control effect; nearly all actives have a fitted effect of over 60% in size
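Inhibition is scored as reduced AlphaScreen emission. The BAZ2B/b-H3(5-23)K14Ac complex (50 nM each) in PBS pH 7.4, 0.01% Tween-20 meets compound (up to 110 uM) for 30 min at RT before bead addition.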
G9a block – G9a (human) methyltransferase inhibition. Q96KQ7. G9a H3K9 monomethylation, AlphaScreen, 2 h. Potency, µM (titrated, usually from 102 µM), for the others: at the highest dose activity, negative = inhibition, most hits filed as inhibitors. actives 8.8% (n = 350,000); further: on the % scale 0 is the no-effect control and ±100 the full control effect; nearly all actives have a fitted effect of over 75% in size
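Enzyme 20 nM + cpd, 15 min RT; add b-H3K9 pep 500 nM / SAM 20 uM; 2 h RT; anti-H3K9me1 Ab 0.5 ug/mL + SA donor / anti-rabbit acceptor beads 20 ug/mL each, 10 min; AlphaScreen read.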
An asterisk follows results filed as active; ? = inconclusive; nt = no result shown; ! = not active in a repeat; [ ] = remark or other dose. Most compounds without a hit are left out; they make up all but 11% or so of the library. The call rests on the fitted dose curve; in most records, active means well fitted inhibition curve with a large enough effect; inconclusive means small, poorly fitted or top-dose-only effect; inactive means no such curve, though single readings can be large or run the other way. Potency means the concentration at half of the fitted maximal effect.

SMILES	JMJD2A Tudor inh	L3MBTL1 inh	HP1b chromo inh	BAZ2B inh	G9a block
COc1ccc(CSCC(=O)N/N=C/c2ccc(OCC(=O)N3CCCCC3)cc2)cc1	-16%	nt	16%	?	-11%[2.33 µM]
Cc1ccc(CC2SC(N)=NC2=O)cc1 (stereo not drawn)	-23%	-3%	55%	-39%	16%
COc1ccccc1OCC(=O)Nc1ccc(N2CCCCC2)cc1	?	?	-6%	?	22µM*
CC(C)(C)OC(=O)N1CCN(C(=O)c2[nH]cnc2C(=O)Nc2ccc(Cl)cc2)CC1	-13%	-1%	41%	nt	nt
COc1ccc2nc3oc(C(=O)NCc4ccccc4OC)cc3cc2c1	-9%	nt	32%	nt	-3%[59 µM]
Cc1ccc(NC(=O)CN2C(=S)NC(C)(C)CC2C)cc1Cl (stereo not drawn)	-15%	11%	12%	-22%	16µM*
C=CCOc1ccc(C2c3c(oc4ccccc4c3=O)C(=O)N2CCCN2CCOCC2)cc1 (stereo not drawn)	-9%	3%	-1%	-30%	50µM*
CN1c2ccccc2C(=O)N2CCc3c([nH]c4ccccc34)C21 (stereo not drawn)	-12%	nt	-5%	nt	nt
O=C(Nc1ccccc1C(F)(F)F)N1CCC(CN2CCc3ccccc3C2)CC1	4%	nt	22%	-1%	0%[59 µM]
Cn1c(-c2sc3cc(C(F)(F)F)cnc3c2-c2cccs2)n[nH]c1=S	-30%	-14%	2%	-1%	4µM*
Cc1nnc(N2C(=O)C(=O)/C(=C(/O)c3ccc4c(c3)OCCO4)C2c2ccc([N+](=O)[O-])cc2)s1 (stereo not drawn)	nt	nt	nt	?	28µM*
O=C(/C=C/Nc1cccc([N+](=O)[O-])c1)c1cccs1	5%	nt	53%	-36%	40µM*
c1ccc(-c2nc[nH]c2-c2ccccc2)cc1	?	nt	-13%	?	5%[12.7 µM]
O=C(NNc1ccccc1)/C(=C\c1cccnc1)NC(=O)c1ccccc1	-9%	0%	58%	-13%	4µM*
O=C(CN1CCc2ccccc21)NC(=O)NCc1ccccc1	-9%[11.4 µM]	-14%	-11%	nt	32µM*
CCC(C)NC(=O)C1=CC(c2ccc3c(c2)OCO3)=NS(=O)(=O)N1C (stereo not drawn)	-4%	nt	50%	-9%	-6%[59 µM]
O=C(O)c1cccc(NC(=S)NCc2ccccc2)c1	-20%	6%	13%	-17%	-27%
CCNc1ncc2nc(-c3ccc(F)cc3)c(=O)n(C[C@H]3CCCO3)c2n1	nt	nt	nt	nt	10%[0.501 µM]
Cc1ccccc1N1C(=O)c2sc3nc4c(c(=O)n3c2C1=O)CCC4	?	-8%	-49%	5%	8.9µM*
O=c1c2sc3ccccc3c2n(Cc2ccccc2)c(=O)n1CCc1ccccc1	-13%	nt	50%	1%	12%[59 µM]
CCOC(=O)c1sc(Nc2ccc(Br)cc2)nc1C	56µM*	6%	9%	-26%	?
N#Cc1c(-c2cccnc2)cc(-c2ccccc2)nc1N	16%	16%	58%	1%	nt
COc1cccc(NC(=S)NC(=O)c2cccnc2)c1	-6%	-3%	21%	-37%	7.9µM*
Cc1ccccc1Cc1c(C)nc2nc(SCC(=O)N(C)c3ccccc3)nn2c1C	-22%	nt	21%	-14%	-26%[59 µM]
Cc1cccc(-n2nc3c(c2NC(=O)c2ccc(Br)o2)CSC3)c1	-13%	nt	32%	-35%	40µM*
SMILES	JMJD2A Tudor inh	L3MBTL1 inh	HP1b chromo inh	BAZ2B inh	G9a block
Cc1cc(N/C=C/C(=O)c2cccs2)ccc1F	33%	10%	69%	27%	-5%
CC(C)c1ccc(Nc2nc(Cl)nc(Cl)n2)cc1	89µM*	6%	3%	?	40µM*
Cc1cc(C)n2c(Br)c(CN3CCCC(C)C3)nc2n1 (stereo not drawn)	0%	-17%	39%	-15%	5%
Cc1ccc(OCC(=O)c2cc(C)n(-c3cc(C)on3)c2C)c([N+](=O)[O-])n1	-32%	-19%	-9%	?	50µM*
CN(C)CCNC(=O)COc1ccc(C23CC4CC(CC(C4)C2)C3)cc1	-31%	-11%	-18%	-31%	50µM*
CN(C)c1ncnc2ccc(-c3ccccc3C(F)(F)F)cc12	nt	nt	nt	nt	7%[0.501 µM]
Cc1ccc(C2c3c(oc4ccccc4c3=O)C(=O)N2CCCN2CCOCC2)o1 (stereo not drawn)	14µM*	nt	23%	-4%	?
O=C(O)c1cccc(-n2cccc2/C=C2/SC(=O)N(CC(=O)N3CCCC3)C2=O)c1	40µM*	nt	?	50µM*	45µM*
Cn1cccc1C(=O)N1CCC2(CC1)CCN(c1ccncc1)CC2	nt	nt	nt	nt	-1%[12.7 µM]
O=C(Cc1ccc(F)cc1)Nc1nnc2n1CCS2	?	nt	6%[57 µM]	56µM*	10µM*
Cc1ccc(N2C(=O)c3ccccc3C2Nc2ccccc2F)nc1 (stereo not drawn)	-9%	nt	59%	-1%	50µM*
O=C(O)CCN1C(=O)/C(=C\c2cccc(OCC(=O)Nc3ccc(Cl)cc3)c2)SC1=S	-25%[11.4 µM]	-26%	45µM*	45µM*	?
C=CCn1c(-c2ccc3ncccc3c2)n[nH]c1=S	7.1µM*	nt	8%	5%	7.9µM*
C=CCOc1c(Br)cc(CNn2c(C)n[nH]c2=S)cc1OC	89µM*	-8%	?	-30%	11µM*
CN(CC(=O)Nc1ccccc1Cl)CC(=O)c1c(N)n(Cc2ccccc2)c(=O)n(C)c1=O	-7%	-1%	37%	3%	1%[12.7 µM]
Cc1oc(-c2ccccc2Cl)nc1CS(=O)CC(=O)NCc1ccc2c(c1)OCO2 (stereo not drawn)	-26%	nt	3%[57 µM]	-18%	-2%
CCCCCn1c(SCCN2CCOCC2)nc2c1c(=O)[nH]c(=O)n2C	-20%	5%	-20%	1%	25µM*
CC(=O)c1ccc(NC(=O)CN(C)S(=O)(=O)c2cccc3nsnc23)cc1	-25%	nt	6%	nt	-34%[59 µM]
COc1cc(C(=O)O)c([N+](=O)[O-])c(OC)c1OC	-12%	7%	42%	-21%	4%
O=[N+]([O-])c1ccccc1NCCOc1ccccc1	?	-30%	-38%	22µM*	?
O=C(/C=C/c1ccco1)N(Cc1cccc(Br)c1)C1CCS(=O)(=O)C1 (stereo not drawn)	-24%	nt	-2%	?	nt
Cc1nn(-c2ccccc2)c(-n2cccc2)c1C(=O)N1CCN(c2ccccc2)CC1	-11%	nt	17%	-29%	3%[59 µM]
